# Measured values from PubChem BioAssay (Tox21).
# Values without a mark were called inactive. Results filed as inconclusive are left out. Where a call stands in place of a potency, no number is given. The source made the active and inactive calls. Unless noted, calls come from the whole dose curve; as a rule, active = well fitted curve in the direction sought with a large enough effect in the repeat runs; inconclusive = weak or mixed curves; inactive = no such curve, though single readings can be large; an effect the other way counts as inactive or inconclusive.
# Columns and labels:
# [1] = target: Estrogen receptor beta (Homo sapiens) (UniProt Q92731); experiment: qHTS assay to identify small molecule agonists of the estrogen receptor beta (ER-beta) signaling pathway (AID 1259377; active = well fitted activation curve with a large enough effect in the signal ratio in the repeat runs, not every such curve was filed as active; the % refers to the signal ratio)
# Sequence of Estrogen receptor beta (Homo sapiens) (Q92731 whole entry, looked up): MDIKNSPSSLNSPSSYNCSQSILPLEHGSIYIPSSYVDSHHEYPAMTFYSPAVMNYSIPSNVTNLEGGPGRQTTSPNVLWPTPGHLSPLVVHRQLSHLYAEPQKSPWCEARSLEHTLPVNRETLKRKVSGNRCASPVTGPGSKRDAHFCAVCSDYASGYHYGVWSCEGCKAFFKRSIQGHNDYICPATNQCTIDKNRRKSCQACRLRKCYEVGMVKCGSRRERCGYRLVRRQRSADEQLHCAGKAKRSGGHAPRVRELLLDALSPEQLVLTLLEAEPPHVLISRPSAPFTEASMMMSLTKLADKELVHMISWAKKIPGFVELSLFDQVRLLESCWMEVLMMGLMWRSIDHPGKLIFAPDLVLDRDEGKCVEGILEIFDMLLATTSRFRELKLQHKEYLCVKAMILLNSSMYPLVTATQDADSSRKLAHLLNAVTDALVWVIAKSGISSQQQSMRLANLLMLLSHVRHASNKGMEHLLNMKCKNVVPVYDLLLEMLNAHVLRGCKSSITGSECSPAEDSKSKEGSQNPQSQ
# Summary of the method: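 Read-out: beta-lactamase FRET fluorescence. Cell line: ER-beta-UAS-bla HEK293T in 2% charcoal-stripped FBS. Exposure: 16 hr at 37C. Substrate step: 2 h at room temperature.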
# [2] = qHTS assay to identify small molecule agonists of the androgen receptor (AR) signaling pathway in the presence of an antagonist - cell viability counter screen (AID 1259379); note: series mostly up to about 92 µM; nearly all actives have a fitted effect of over 25% in size
# Summary of the method: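 MDA-kb2 human breast carcinoma cells (stable MMTV-luciferase, AR/GR responsive) were seeded 3,000 cells/well, pre-incubated 5 hr at 37C without CO2, then given 3.0uM nilutamide and compounds at 15 concentrations for 16 hr. Viability was read by CellTiter-Fluor fluorescence.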
# [3] = qHTS assay to identify small molecule agonists of the estrogen receptor beta (ER-beta) signaling pathway - cell viability counter screen (AID 1259380); note: nearly all actives have a fitted effect of over 30% in size
# Summary of the method: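 ER-beta-UAS-bla HEK293T cells in medium with 2% charcoal-stripped FBS were preincubated 6 hr at 37C, dosed with compound in DMSO for 16 hr, then after the bla read, CellTiter-Glo was added for 30 min at room temperature; luminescence recorded.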
# [4] = qHTS assay to identify small molecule antagonists of the estrogen receptor beta (ER-beta) signaling pathway - cell viability counter screen (AID 1259382);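 note: HEK293T cells carrying ER-beta-UAS-bla reporter stimulated with estradiol; series mostly up to about 92 µM; nearly all actives have a fitted effect of over 55% in size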
# Summary of the method: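 ER-beta-UAS-bla HEK293T cells (2,000/well, 2% charcoal-stripped FBS) were pre-incubated 6 hr at 37C, then given compound plus 1nM final 17-beta-estradiol for 16 hr. Viability was read in the same wells by CellTiter-Glo luminescence after 30 min at room temperature.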
# [5] = target: Estrogen receptor (Homo sapiens) (UniProt P03372); experiment: qHTS assay to identify small molecule agonists of the estrogen receptor alpha (ER-alpha) signaling pathway in the presence of an antagonist (AID 1259383; calls by dose curve; note: top concentration of the series differs between compounds; nearly all actives have a fitted effect of over 15% in size)
# Sequence of Estrogen receptor (Homo sapiens) (P03372 whole entry, looked up): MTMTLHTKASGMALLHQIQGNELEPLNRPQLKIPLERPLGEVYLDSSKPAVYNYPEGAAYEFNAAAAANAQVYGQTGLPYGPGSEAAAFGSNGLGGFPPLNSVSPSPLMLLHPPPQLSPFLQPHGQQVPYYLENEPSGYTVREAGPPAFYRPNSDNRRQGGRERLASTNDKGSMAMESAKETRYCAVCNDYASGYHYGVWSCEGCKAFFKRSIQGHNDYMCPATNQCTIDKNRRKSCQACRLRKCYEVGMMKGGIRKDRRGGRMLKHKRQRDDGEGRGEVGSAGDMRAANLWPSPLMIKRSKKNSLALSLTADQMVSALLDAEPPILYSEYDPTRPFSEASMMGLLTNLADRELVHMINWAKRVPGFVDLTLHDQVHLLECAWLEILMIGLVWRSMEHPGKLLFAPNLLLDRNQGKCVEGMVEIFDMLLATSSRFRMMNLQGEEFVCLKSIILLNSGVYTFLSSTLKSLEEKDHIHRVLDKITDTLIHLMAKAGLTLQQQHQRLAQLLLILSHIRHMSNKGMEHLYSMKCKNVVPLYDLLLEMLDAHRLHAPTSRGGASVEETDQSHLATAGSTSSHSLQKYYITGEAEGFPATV
# Summary of the method: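 VM7Luc4E2 cells (endogenous full-length ER-alpha, 4×ERE-luciferase) were precultured 5 days in phenol red-free medium with 10% charcoal-stripped FBS, given 10.0nM ICI-182,780 (final), then treated with compounds at 15 concentrations for 22hr at 37C; luminescence read with ONE-Glo.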
# [6] = qHTS assay to identify small molecule agonists or antagonists of the thyroid stimulating hormone receptor (TSHR) signaling pathway - wild type cell line counter screen (AID 1259384; calls by dose curve)
# Summary of the method: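 Counter screen in untransfected Hek293: compounds (15-point titration, triplicate) plus phosphodiesterase inhibitor Ro20-1724 added after 18 h plating; 30 min RT. Intracellular cAMP via competitive d2/cryptate immunoassay, 1 h incubation.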
# [7] = target: Thyrotropin receptor (Homo sapiens) (UniProt P16473); experiment: qHTS assay to identify small molecule antagonists of the thyroid stimulating hormone receptor (TSHR) signaling pathway (AID 1259385; calls by dose curve; note: nearly all actives have a fitted effect of over 20% in size)
# Sequence of Thyrotropin receptor (Homo sapiens) (P16473 whole entry, looked up): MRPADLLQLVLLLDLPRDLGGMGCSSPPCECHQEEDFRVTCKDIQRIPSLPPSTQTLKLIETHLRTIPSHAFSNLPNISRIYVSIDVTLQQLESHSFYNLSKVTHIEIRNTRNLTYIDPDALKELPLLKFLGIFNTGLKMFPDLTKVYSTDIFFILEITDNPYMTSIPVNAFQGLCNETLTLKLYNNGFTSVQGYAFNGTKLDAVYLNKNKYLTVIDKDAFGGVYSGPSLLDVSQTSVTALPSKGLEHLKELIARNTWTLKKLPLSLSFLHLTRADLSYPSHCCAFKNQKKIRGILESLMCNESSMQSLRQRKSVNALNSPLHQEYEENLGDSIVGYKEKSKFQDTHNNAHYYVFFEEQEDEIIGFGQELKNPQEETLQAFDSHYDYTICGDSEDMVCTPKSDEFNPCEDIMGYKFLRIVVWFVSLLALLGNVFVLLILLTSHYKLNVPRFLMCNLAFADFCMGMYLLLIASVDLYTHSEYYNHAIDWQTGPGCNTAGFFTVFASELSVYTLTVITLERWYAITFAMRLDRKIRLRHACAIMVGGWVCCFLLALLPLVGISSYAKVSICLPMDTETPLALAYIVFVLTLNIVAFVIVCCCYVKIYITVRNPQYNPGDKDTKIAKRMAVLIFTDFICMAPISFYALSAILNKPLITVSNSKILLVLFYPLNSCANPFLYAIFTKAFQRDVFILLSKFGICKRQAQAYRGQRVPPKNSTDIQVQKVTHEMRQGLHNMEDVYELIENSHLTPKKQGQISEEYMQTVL
# Summary of the method: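 Antagonist mode: compound-treated TSHR-expressing HEK293 cells were stimulated with 1.5 ng/mL TSH (final) in presence of Ro20-1724 for 30 min at RT. HTRF cAMP detection after 1 h; each compound tested at 15 concentrations, triplicate.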
# [8] = qHTS assay to identify small molecule agonists of the estrogen receptor alpha (ER-alpha) signaling pathway in the presence of an antagonist - cell viability counter screen (AID 1259386);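 note: series mostly up to about 92 µM; cells exposed to compounds for 22 h at 37 °C before the viability read; nearly all actives have a fitted effect of over 30% in size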
# Summary of the method: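 VM7Luc4E2 cells (endogenous full-length ER-alpha, 4×ERE-luciferase) were held 5 days in phenol red-free medium with 10% charcoal-stripped FBS, plated, then given 10.0nM ICI-182,780 and compounds at 15 concentrations for 22hr at 37C; viability read by CellTiter-Fluor fluorescence.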
# [9] = target: Progesterone receptor (Homo sapiens) (UniProt P06401); experiment: qHTS assay to identify small molecule agonists of the progesterone receptor (PR) signaling pathway (AID 1346784; calls by dose curve; note: nearly all actives have a fitted effect of over 30% in size; note: potency is the fitted concentration of half-maximal effect)
# Sequence of Progesterone receptor (Homo sapiens) (P06401 whole entry, looked up): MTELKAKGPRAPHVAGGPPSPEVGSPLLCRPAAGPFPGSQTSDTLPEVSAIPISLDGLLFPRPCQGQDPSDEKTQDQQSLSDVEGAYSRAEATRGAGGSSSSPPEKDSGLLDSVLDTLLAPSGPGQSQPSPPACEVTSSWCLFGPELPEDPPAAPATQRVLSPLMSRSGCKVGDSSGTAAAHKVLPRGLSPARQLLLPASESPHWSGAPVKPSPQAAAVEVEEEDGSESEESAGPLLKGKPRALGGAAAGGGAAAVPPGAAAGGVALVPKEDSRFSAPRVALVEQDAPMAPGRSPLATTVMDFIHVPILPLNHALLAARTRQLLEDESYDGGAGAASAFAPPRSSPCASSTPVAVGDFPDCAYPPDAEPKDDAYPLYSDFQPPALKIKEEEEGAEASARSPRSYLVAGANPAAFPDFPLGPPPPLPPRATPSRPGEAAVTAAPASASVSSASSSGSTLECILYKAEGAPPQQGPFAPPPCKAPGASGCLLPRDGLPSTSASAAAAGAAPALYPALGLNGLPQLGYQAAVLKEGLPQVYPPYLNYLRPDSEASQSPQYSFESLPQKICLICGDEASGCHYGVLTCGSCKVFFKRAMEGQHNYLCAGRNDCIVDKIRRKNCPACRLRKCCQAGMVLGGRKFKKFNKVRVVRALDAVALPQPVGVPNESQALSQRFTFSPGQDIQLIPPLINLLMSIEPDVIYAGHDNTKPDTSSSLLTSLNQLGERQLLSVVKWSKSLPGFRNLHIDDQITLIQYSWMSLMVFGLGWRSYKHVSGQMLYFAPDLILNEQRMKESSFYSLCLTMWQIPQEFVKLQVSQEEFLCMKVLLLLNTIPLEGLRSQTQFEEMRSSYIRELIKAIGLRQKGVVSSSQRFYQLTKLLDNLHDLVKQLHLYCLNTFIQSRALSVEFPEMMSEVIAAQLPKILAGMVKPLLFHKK
# Summary of the method: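 Compounds were tested for PR agonism in HEK 293T cells bearing a beta-lactamase gene under UAS control. Treatment lasted 16 hr at 37C; signal came from fluorescence of a FRET substrate.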
# [10] = target: Progesterone receptor (Homo sapiens) (UniProt P06401); experiment: qHTS assay to identify small molecule antagonists of the progesterone receptor (PR) signaling pathway (AID 1346795; active = well fitted inhibition curve with a large enough effect in the signal ratio in the repeat runs, not every such curve was filed as active; the % refers to the signal ratio)
# Summary of the method: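 In HEK293T cells bearing the PR-UAS-bla reporter, compound effects on promegestone-driven (1 nM) beta-lactamase expression are assessed after 16 hr using a fluorescent FRET substrate incubated 2 hr at room temperature.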
# [11] = qHTS assay to identify small molecule antagonists of the progesterone receptor (PR) signaling pathway - cell viability counter screen (AID 1346798); note: series mostly up to about 92 µM; nearly all actives have a fitted effect of over 50% in size
# Summary of the method: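 Following a 4 hr attachment, PR-UAS-bla HEK293T cells in charcoal-stripped FBS medium were exposed to compounds with R5020 for 16 hr; CellTiter-Glo was added and luminescence read after 30 min at room temperature.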
# [12] = qHTS assay to identify small molecule agonists of the progesterone receptor (PR) signaling pathway - cell viability counter screen (AID 1346799; calls by dose curve; note: nearly all actives have a fitted effect of over 45% in size)
# Summary of the method: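 Here, 3,000 PR-UAS-bla HEK293T cells per well were treated with compounds for 16 hr after a 6 hr preincubation at 37C and 5% CO2; cell viability is the CellTiter-Glo luminescence signal.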
# [13] = qHTS assay to identify small molecule agonists of the TGF-beta/Smad signaling pathway (AID 1346859; active = well fitted activation curve with a large enough effect in the signal ratio in the repeat runs, not every such curve was filed as active; the % refers to the signal ratio; note: series mostly up to about 77 µM)
# Summary of the method: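 Each well held 4,000 SBE-bla HEK 293T cells incubated overnight before compound addition; 5 hr later the cleavable FRET substrate went on for 2 hr at room temperature, and fluorescence was read at two emissions.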
# [14] = target: Thyrotropin-releasing hormone receptor (Homo sapiens) (UniProt P34981); experiment: qHTS assay to identify small molecule antagonists of the thyrotropin-releasing hormone receptor (TRHR) signaling pathway (AID 1346877; active = well fitted inhibition curve with a large enough effect in the repeat runs, not every such curve was filed as active; note: series mostly up to about 51 µM)
# Sequence of Thyrotropin-releasing hormone receptor (Homo sapiens) (P34981 whole entry, looked up): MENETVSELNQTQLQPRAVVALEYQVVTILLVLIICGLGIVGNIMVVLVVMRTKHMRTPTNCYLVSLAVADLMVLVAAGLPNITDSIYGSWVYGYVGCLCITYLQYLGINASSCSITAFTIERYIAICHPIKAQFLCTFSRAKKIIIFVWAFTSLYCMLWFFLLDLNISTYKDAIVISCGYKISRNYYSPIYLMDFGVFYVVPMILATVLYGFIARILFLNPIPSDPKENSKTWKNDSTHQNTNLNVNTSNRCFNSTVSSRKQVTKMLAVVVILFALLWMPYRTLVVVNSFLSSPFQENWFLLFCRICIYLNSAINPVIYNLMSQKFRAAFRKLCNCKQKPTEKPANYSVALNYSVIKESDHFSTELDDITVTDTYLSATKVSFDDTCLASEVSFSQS
# Summary of the method: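 TRHR-expressing HEK293 cells were seeded, cultured 18 h at 37 °C, then loaded with calcium dye for 2 h. Compounds were pre-incubated 5 min at room temperature before 1 nM TRH (final) was added, and kinetic fluorescence was recorded for 3 min.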
# [15] = target: Thyrotropin-releasing hormone receptor (Homo sapiens) (UniProt P34981); experiment: qHTS assay to identify small molecule agonists of the thyrotropin-releasing hormone receptor (TRHR) signaling pathway (AID 1346891; calls by dose curve; note: series mostly up to about 58 µM)
# Summary of the method: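 Screening of agonists relied on calcium signalling in HEK293 cells expressing human TRHR: dye loading 2 h at 37 °C preceded compound addition and a 3-min fluorescence time course.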
# [16] = target: Androgen receptor (Homo sapiens) (UniProt P10275); experiment: qHTS assay to identify small molecule agonists of the androgen receptor (AR) signaling pathway in the presence of an antagonist (AID 1259381; calls by dose curve; note: nearly all actives have a fitted effect of over 15% in size)
# Sequence of Androgen receptor (Homo sapiens) (P10275 whole entry, looked up): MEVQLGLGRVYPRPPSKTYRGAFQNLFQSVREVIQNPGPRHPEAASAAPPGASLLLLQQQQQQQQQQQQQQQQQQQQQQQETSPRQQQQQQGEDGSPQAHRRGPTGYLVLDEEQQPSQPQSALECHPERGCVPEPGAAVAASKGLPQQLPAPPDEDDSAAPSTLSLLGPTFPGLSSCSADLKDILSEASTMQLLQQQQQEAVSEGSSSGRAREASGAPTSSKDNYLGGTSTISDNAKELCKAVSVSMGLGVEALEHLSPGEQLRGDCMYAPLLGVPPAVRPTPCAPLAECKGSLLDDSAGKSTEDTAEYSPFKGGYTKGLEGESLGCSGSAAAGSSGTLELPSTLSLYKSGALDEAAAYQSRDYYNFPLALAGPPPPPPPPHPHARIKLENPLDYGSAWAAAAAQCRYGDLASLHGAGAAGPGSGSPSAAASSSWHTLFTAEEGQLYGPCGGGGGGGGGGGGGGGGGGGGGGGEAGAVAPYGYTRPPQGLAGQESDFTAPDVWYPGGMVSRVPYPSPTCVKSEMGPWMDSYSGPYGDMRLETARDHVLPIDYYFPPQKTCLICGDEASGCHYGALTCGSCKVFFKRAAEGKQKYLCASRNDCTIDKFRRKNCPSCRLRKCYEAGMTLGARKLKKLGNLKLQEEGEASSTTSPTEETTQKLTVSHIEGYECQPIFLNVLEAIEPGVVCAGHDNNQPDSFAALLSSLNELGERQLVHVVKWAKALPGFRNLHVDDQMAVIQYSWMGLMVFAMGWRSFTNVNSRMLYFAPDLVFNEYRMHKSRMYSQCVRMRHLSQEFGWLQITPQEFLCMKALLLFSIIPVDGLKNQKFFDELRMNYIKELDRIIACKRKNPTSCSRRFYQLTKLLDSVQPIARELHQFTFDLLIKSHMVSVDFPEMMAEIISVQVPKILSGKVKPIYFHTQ
# Summary of the method: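 MDA-kb2 human breast carcinoma cells carrying an MMTV-luciferase reporter (AR- and GR-responsive) were treated with compounds at 15 concentrations plus 3.0uM final nilutamide for 16hr at 37C without CO2; luminescence was read after ONE-Glo addition.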
# [17] = qHTS assay to identify small molecule antagonists of the TGF-beta/Smad signaling pathway - cell viability counter screen (AID 1346824); note: nearly all actives have a fitted effect of over 50% in size
# Summary of the method: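 Cytotoxicity counter-screen run in the same wells as the beta-lactamase Smad reporter read: CellTiter-Glo luminescence after 30 min at room temperature. HEK 293T SBE-bla cells had 5 hr compound exposure at 37 C with TGF-beta1 (0.25 ng/mL stock).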
# [18] = qHTS assay to identify small molecule agonists of the TGF-beta/Smad signaling pathway - cell viability counter screen (AID 1346829); note: top concentration of the series differs between compounds; nearly all actives have a fitted effect of over 45% in size
# Summary of the method: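 CellTiter-Glo luminescence readout; SBE-bla HEK 293T cells, overnight plating, compound 5 hr at 37 C/5% CO2, then bla substrate 2 hr RT, then CellTiter-Glo 30 min RT.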
# [19] = Human pregnane X receptor (PXR) small molecule agonists, qHTS cell viability counter screen (AID 1346977); note: nearly all actives have a fitted effect of over 50% in size
# Summary of the method: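 Tox21 qHTS format; PXR-Luc HepG2, 2,000/well, charcoal-stripped FBS 5%. Cpd exposure 24hr. Read: CellTiter-Fluor fluorescence, multiplexed with luciferase.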
# [20] = target: Estrogen receptor beta (Homo sapiens) (UniProt Q92731); experiment: qHTS assay to identify small molecule antagonists of the estrogen receptor beta (ER-beta) signaling pathway (AID 1259378; active = well fitted inhibition curve with a large enough effect in the signal ratio in the repeat runs, not every such curve was filed as active; the % refers to the signal ratio)
# Summary of the method: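 Antagonist mode: compounds added to beta-lactamase reporter HEK293T ER-beta-UAS cells stimulated with E2 (1nM final), 16 hr at 37C. LiveBLAzer B/G FRET substrate, 2 hours room temperature, fluorescence read-out.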
Structure (SMILES),Potency [1],Potency [2],Potency [3],Potency [4],Potency [5],Potency [6],Potency [7],Potency [8],Potency [9],Potency [10],Potency [11],Potency [12],Potency [13],outcome [14],outcome [15],Potency [16],outcome [17],Potency [18],Potency [19],Potency [20]
CC(C)C(=O)OCCOc1ccccc1,inactive,inactive,inactive,inactive,inactive,inactive,inactive,inactive,inactive,inactive,inactive,inactive,inactive,inactive,inactive,,,,,
O=NN(CCCl)C(=O)NCCCl,inactive,inactive,inactive,inactive,inactive,inactive,,inactive,inactive,inactive,inactive,inactive,inactive,inactive,,inactive,inactive,inactive,inactive,
CCCCCCCC(=O)OCCCCCC,inactive,inactive,inactive,inactive,,inactive,inactive,inactive,,,inactive,inactive,inactive,inactive,,inactive,inactive,inactive,inactive,
CCN(CC)CCOC(=O)C(c1ccccc1)c1ccccc1,inactive,inactive,,inactive,,inactive,,,inactive,,inactive,inactive,inactive,inactive,,,inactive,inactive,,inactive
Cc1oc(=O)oc1COC(=O)[C@@H]1N2C(=O)[C@@H](NC(=O)[C@H](N)c3ccccc3)[C@H]2SC1(C)C,inactive,inactive,inactive,inactive,inactive,inactive,inactive,inactive,inactive,,,inactive,inactive,inactive,inactive,inactive,inactive,,inactive,
CCCc1nc2c(C)cc(-c3nc4ccccc4n3C)cc2n1Cc1ccc(-c2ccccc2C(=O)O)cc1,inactive,inactive,,inactive,inactive,inactive,,inactive,inactive,,,inactive,,inactive,inactive,,inactive,inactive,inactive,inactive
CC(=O)OCC(=O)[C@@]1(OC(C)=O)[C@@H](C)C[C@H]2[C@@H]3C[C@H](F)C4=CC(=O)C=C[C@]4(C)[C@@]3(F)[C@@H](O)C[C@@]21C,inactive,inactive,,inactive,,inactive,inactive,inactive,237 nM (active),,,inactive,,,,,inactive,inactive,inactive,inactive
